# Most compounds without a hit are left out; they make up all but 19% or so of the library.
# Shiga toxin inh: Shiga toxin inhibition; inhibition, % at 38.7 µM; Vero cells, Shiga toxin protein synthesis inhibition reporter; actives 9.2% (n = 290,000); AID 2315; in the data active = inhibition mostly above about 28%, no sharp cut-off; inactive = mostly below about 43%; also: 0% is about no effect
# Pf growth 96h: inhibits malaria parasite growth, 96 h; Potency, µM (titrated, usually from 28.7 µM), for inactives: at the top dose activity change, negative = inhibition, most hits filed as inhibitors; AID 504834; actives 6.9% (n = 320,000); P. falciparum luciferase reporter growth, 96 h; also: potency is read from the fitted curve at half-maximal effect; % is scaled to controls: 0 for no effect and ±100 for the full control effect
#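 Erythrocytes infected with luciferase-expressing P. falciparum were dispensed at 2% hematocrit and 0.05% parasitemia (final), then incubated with compounds 96 hours at 37 C in 5% CO2. Luminescence after detection reagent addition reported growth.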
# MARV entry inh: blocks Marburg virus binding to or entry into cells | Marburg virus pseudotyped entry inhibition, cell reporter | actives 1.8% (n = 300,000) | Potency, µM (doses to about 37.8 µM), without a hit: top-dose activity change, negative = inhibition, usual class: inhibitors; calls by dose curve; tested in HEK293 cells; also: potency is read from the fitted curve at half-maximal effect; % is scaled to controls: 0 for no effect and ±100 for the full control effect
# Pf growth 48h: P. falciparum growth inhibition at 48 hours (one generation). actives 5.9% (n = 310,000). AID 504832. P. falciparum luciferase growth in erythrocytes, 48 h. Potency, µM (top dose mostly 28.7 µM), without a hit: at the top dose activity change, negative = inhibition, actives largely listed as inhibitors; also: potency is read from the fitted curve at half-maximal effect; % is scaled to controls: 0 for no effect and ±100 for the full control effect
#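 Erythrocytes infected with P. falciparum carrying an integrated firefly luciferase reporter (2% hematocrit, 0.1% parasitemia final) were exposed to compounds in RPMI 1640 with 0.5% Albumax at 37 C, 5% CO2. Growth inhibition was scored as reduced luminescence.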
# LASV entry inh: Lassa virus entry inhibition | Potency, µM (series often up to 37.9 µM), for inactives: top-dose activity change, negative = inhibition, actives largely listed as inhibitors | Lassa virus pseudotype entry inhibition, cell reporter | actives 1.2% (n = 300,000) | AID 540256; calls by dose curve; tested in HEK293 cells; also: potency is read from the fitted curve at half-maximal effect; % is scaled to controls: 0 for no effect and ±100 for the full control effect; nearly all actives have a fitted effect of over 50% in size
# Cycloheximide cs: affects cycloheximide protein synthesis inhibition readout, counter-screen | actives 12% (n = 300,000) | max response, % | cell reporter, cycloheximide protein synthesis inhibition counterscreen; in the data active = max response mostly above about 13%, no sharp cut-off; inactive = mostly below about 14%; also: read at 38.3 µM for the half of the compounds with a filed dose; 0% is about no effect
# Numbers without * were called inactive; i = inactive; u = inconclusive; x = no result shown; [ ] = remark or other dose. Unless noted, calls follow the shape of the dose curve; as a rule, active = well fitted inhibition curve with a large enough effect; inconclusive = small, poorly fitted or top-dose-only effect, or another doubt; inactive = no such curve, though single readings can be large or run the other way.
SMILES,Shiga toxin inh,Pf growth 96h,MARV entry inh,Pf growth 48h,LASV entry inh,Cycloheximide cs
O=C(Nc1ccccc1Cl)Oc1ccc(-c2ccccc2)cc1,36,0%,x,34%,x,18*
Cc1cccc(C)c1NC(=O)Cn1c(CN2CCCCC2)nc2ccccc2c1=O,1,131%,-4%,15µM*,-4%,-2
CCCS(=O)(=O)N1CCCC(C(=O)N2CCCCC2)C1 (stereo not given),-18,0%,-8%[46.1 µM],-5%[0.00184 µM],u,-4
COc1ccc(/C(N)=N/OC(=O)c2ccc(OC)c([N+](=O)[O-])c2)cc1OC,3,32%[5.75 µM],u,u,u,-3
Cc1ccc(C(=O)NCC(C)(C)O)cc1,-1,u,-2%,u,19%,-1
O=C(CSc1nc2c(c(=O)n1-c1ccc(Cl)cc1)SCC2)Nc1nccs1,-8,-8%,3%,5.2µM*,-7%,-2
Cc1cc(C)cc(NC(=O)CSc2nnc(-c3ccccc3C)o2)c1,43,-20%,-20%,77%,21%,36*
Cc1cc(/C=C2\C(=O)NC(=O)N(c3ccc(F)cc3)C2=O)c(C)n1-c1ccc(C(=O)O)cc1,-4,u,2%[46.1 µM],3%,u,-1
NC1=NC[C@@H](Cc2ccc(O)cc2)N1CCc1cccc2ccccc12,19,1.9µM*,x,5.9µM*,x,1
COC(=O)c1ccccc1NC(=O)c1ccc(Cn2cc(Cl)cn2)o1,-3,26%,u,13%,-20%,-3
NC(N)=NS(=O)(=O)c1ccc(NC(=S)NC(=O)c2ccccc2)cc1,18,5%,x,19%,x,5
COc1ccc(N(C)S(=O)(=O)c2cccc(C(=O)N(C)Cc3ccc(C)o3)c2)cc1,10,-18%,u,u,5µM*,-2
O=C(c1cc(S(=O)(=O)N2CCOCC2)c(Cl)cc1Cl)N1CCCCC1CO (stereo not given),-11,-1%,7%[46.1 µM],-9%,11%,-4
Cc1ccc(C(=O)NC(=S)NCCCN2CCOCC2)cc1,50*,17%,u,33%,0%,20
O=C1[C@H]2[C@@H]3[C@@H](O)[C@H](O)CC(=NOCc4ccccc4)[C@H]3CC[C@H]2C(=O)N1C[C@@H]1CCCO1,x,x,-7%[14.2 µM],x,x,x
Cc1ccn2cc(-c3cccc([N+](=O)[O-])c3)nc2c1,25,176%,u,61%,4.5µM*,30*
Cc1ccccc1C(=O)Oc1cccc(Nc2ncnc3ccccc23)c1,x,x,11µM*,x,10µM*,x
COc1ccccc1Nc1ccc(C(=O)NC2CCCCC2)cn1,31*,u,10%,-17%,10%,19*
CCC(=O)N1CCN(c2ccccc2NC(=O)c2cccc(C)c2)CC1,-5,19%,12%,u,4%,-3
N#CC(C(=O)Nc1ccc(Cl)c(Cl)c1)=C1Nc2ccccc2N1,-13,2.6µM*,u,7%,u,11
CCCCNC(=O)CSc1nnc(C)c2c(C)n(-c3ccccc3)nc12,74*,x,x,x,-2%[46.1 µM],38*
COC(=O)CCNC(=O)c1ccc2nc(Cc3ccc(OC)c(OC)c3)oc2c1,29*,u,x,5%,x,24*
CCOC(=O)C1C(C(=O)OC)=C(C(=O)OC)c2ccccc2N1S(=O)(=O)C(F)(F)F (stereo not given),18,x,3%,x,x,6
CC1CC(C)CN(C(=O)COC(=O)c2cc(S(=O)(=O)N3CCOCC3)ccc2F)C1 (stereo not given),x,2%,-4%,u,-6%[46.1 µM],x
COc1ccc(NC(=O)CSc2nnc(Cn3cnc([N+](=O)[O-])n3)n2C)cc1,-8,16%,13%,11%,-2%,-4
SMILES,Shiga toxin inh,Pf growth 96h,MARV entry inh,Pf growth 48h,LASV entry inh,Cycloheximide cs
Cc1[nH]c2ccccc2c1C(=O)CN1CC=C(c2ccccc2)CC1,-7,u,5%,12µM*,u,-3
CCN(CC)CC(C)(C)C(=O)/C=C/c1ccc(/C=C/C(=O)C(C)(C)CN(CC)CC)cc1,x,x,1.4µM*,x,3.5µM*,x
COc1ccc([C@@H]2[C@@H]3C(=O)N(C(C)(C)C)C(=O)[C@@H]3[C@]3(Cc4ccccc4)C(=O)N(c4cccc(Cl)c4)C(=O)N23)cc1,x,9.3µM*,x,6.6µM*,x,x
CCc1ccc2oc(C(=O)Nc3sc4c(c3C(=O)NC)CCCC4)cc(=O)c2c1,x,x,-6%[46.1 µM],x,2%[46.1 µM],x
COc1cc(C2Nc3ccc4ccccc4c3C3=C2C(=O)CC(C)(C)C3)ccc1OCC(=O)O (stereo not given),x,0.93µM*,x,u,x,0
O=C(CSc1nnc(Nc2ccccc2)s1)Nc1ccc(S(=O)(=O)N2CCOCC2)cc1,-4,-27%,u,x,-11%,7
CCOC(=O)c1ccc(Nc2c(CC)c(C)nc3ncnn23)cc1,-2,-28%,-14%,-9%,16%[14.3 µM],-1
Cc1ccc(C(=O)NCc2ccc3c(c2)CCO3)cc1C,57*,41%,-21%[46.1 µM],26%,u,22*
CCOc1ccc(OCCSc2nnnn2-c2ccccc2)cc1,-7,x,u,17%,u,-1
CCOC(=O)c1sc(NC(=O)c2ccc(S(=O)(=O)N3CCOCC3)cc2)cc1C,33,5.9µM*,-21%,u,u,-4
Cc1c(-c2nc(-c3ccccc3F)no2)nnn1-c1cc(F)ccc1F,x,x,x,x,4%[46.1 µM],x
N#Cc1cc([N+](=O)[O-])c(-n2nnc3ccccc32)c([N+](=O)[O-])c1,11,134%,u,74%,0%,-4
CCOC(=O)C1CCN(C2CCN(C(=O)c3oc4c(C)c(C)ccc4c3C)CC2)CC1,82*,-15%,x,13µM*,x,19*
O=C(O)c1ccc(-c2ccc(-c3ccccc3)cc2)o1,i,x,x,x,x,2
CC(C)[C@H](NC(=O)c1ccco1)C(=O)OCC(=O)c1ccc2c(c1)NC(=O)CO2,-1,28%,14%[46.1 µM],-1%,3%,1
COCC(=O)OC1CCn2c1nc1c2C(=O)C(C)=C(NC(C)=O)C1=O (stereo not given),x,x,u,x,3.2µM*,x
CCOC(=O)CSc1nc2c(sc(=S)n2Cc2ccco2)c(=O)n1-c1ccccc1,-15,u,u,u,2%,-3
c1ccc(CN2CCN(c3cnc4ccccc4n3)CC2)cc1,131*,71%,x,x,x,52*
COC(=O)c1c(C)[nH]c(/C=N/Nc2ccccc2)c1C,60,u,u,5.2µM*,-15%,20*
O=C(O)c1cccc(NC(=O)c2cccc(NC(=O)C3CCCO3)c2)c1 (stereo not given),-19,x,-21%,152%,-26%,1
CCn1c(-c2ccc(N)cc2)nc2ccccc21,31,40%,x,x,x,7
Cc1ccc(-c2csc(NCCn3c(-c4ccncc4)nc4ccccc43)n2)cc1,4,0%,x,-4%,x,-2
COc1ccc(C2=NN(C(=O)CSc3nc4ccccc4s3)C(c3ccc(OC)cc3)C2)cc1 (stereo not given),4,u,u,12µM*,u,-4
Cc1ccccc1NC(=S)NCCc1ccccc1,16,47%,u,-25%,u,15*
Cc1ccc(NC(=S)N/N=C/c2c(Cl)cccc2Cl)c(C)c1,29,u,u,14%,u,16

# Source: PubChem BioAssay (National Center for Advancing Translational Sciences (NCATS))
